Experimental data as given in PubChem BioAssay (NCATS).
Where “and” joins values, the source holds several entries; their conditions need not be identical. Equal values may be shown once. A number with no mark means an inactive call. Calls follow the shape of the full dose curve.

Each compound was assayed against Glucocorticoid receptor (Homo sapiens) (UniProt P04150) (assay: GR-EFC Redistribution (AID 451)). Settings: CHO-K1 GR-EFC translocation, beta-gal luminescence, 2 h.
Excerpt: NIH Molecular Libraries Screening Centers Network [MLSCN]
NIH Chemical Genomics Center [NCGC]
The glucocorticoid receptor (GR) is a cytoplasmic receptor that belongs to the nuclear receptor family of ligand-dependent transcription factors. Upon glucocorticoid binding to its receptor, the glucocorticoid-GR complex translocates into the nucleus, where it binds as a dimer to specific DNA sequences (glucocorticoid response elements), enhancing or suppressing transcription of a wide variety of glucocorticoid-responsive genes. In addition to their important roles in normal physiology and metabolism, glucocorticoids are administered exogenously as treatments for a wide variety of allergic, autoimmune, and neoplastic conditions. Identification of compounds that modulate aspects of GR signalling would be useful in dissecting glucocorticoid response pathways as well as developing GR modulators with more targeted clinical effects.
Traditionally, GR modulators have been identified using receptor binding or direct transactivation assays. However, assays for glucocorticoid-dependent nuclear translocation can also be used to screen for compounds affecting GR signaling.
Immunocytochemical staining has been used to assay for GR translocation, but is not suitable for high throughout screening due to the multiple reagent addition and wash steps required. Recently, a novel cell-based GR assay in Enzyme Fragment Complementation (EFC) format was developed by DiscoveRx (Fremont, CA). The assay uses EFC of b-galactosidase (b-gal) as an indicator of GR-translocation in engineered CHO-K1 biosensor cells. The enzyme acceptor (EA) fragment of b-gal resides in the nucleus , as designed through the use of a proprietary set of sequence additions and modifications. The small peptide enzyme donor (ED) fragment of b-gal is fused directly to the C-terminus of GR, and is localized in the cytoplasm is the absence of receptor signaling. Upon binding to a GR ligand, the complex translocates to the nucleus, where intact enzyme activity is restored by complementation and b-gal activity is detected. We optimized this GR-EFC assay in homogenous 1536-well plate assay format for high throughput screening.
NCGC Assay Protocol Summary:
CHO-K1 cells stably expressing NLS-enzyme acceptor fragment (EA) of b-gal and GR-enzyme donor (ED) fragment of b-gal were maintained in F12 medium (Invitrogen, Carlsbad, CA) at 37 Celsius degrees under a humidified atmosphere containing 5% CO2 and 95% air. The medium contained 10% FBS, 2 mM L-glutamine, 50 U/ml penicillin 50 ug/ml streptomycin, and 250 ug/ml hygromycin and 500 ug/ml G418 (Invitrogen).
GR-translocation was measured beta-gal enzyme activity using the PathHunter Detection Kit containing cell membrane permeablizing reagent and beta-gal substrate (DiscoveRx, Fremont, CA). All compounds were screened as titrations from 0.6 nM to 46 uM final concentration. The assay was performed in 1536-well format as follows:
5 uL cell suspension (1,000 cells)/well
Incubation at 37 Celsius degrees for two hours
1.25 uL 1X detection buffer from the kit supplied by DiscoveRx
Incubation at room temperature for one hour
Read plate in luminescence mode in ViewLux plate reader (PerkinElmer)
Keywords: NIH Roadmap, MLSCN, MLI, MLSMR, GR-EFC, GREFC, qHTS, NCGC
Potency is read from the fitted curve at half-maximal effect.

Chain of Glucocorticoid receptor (Homo sapiens) (P04150 whole entry, looked up): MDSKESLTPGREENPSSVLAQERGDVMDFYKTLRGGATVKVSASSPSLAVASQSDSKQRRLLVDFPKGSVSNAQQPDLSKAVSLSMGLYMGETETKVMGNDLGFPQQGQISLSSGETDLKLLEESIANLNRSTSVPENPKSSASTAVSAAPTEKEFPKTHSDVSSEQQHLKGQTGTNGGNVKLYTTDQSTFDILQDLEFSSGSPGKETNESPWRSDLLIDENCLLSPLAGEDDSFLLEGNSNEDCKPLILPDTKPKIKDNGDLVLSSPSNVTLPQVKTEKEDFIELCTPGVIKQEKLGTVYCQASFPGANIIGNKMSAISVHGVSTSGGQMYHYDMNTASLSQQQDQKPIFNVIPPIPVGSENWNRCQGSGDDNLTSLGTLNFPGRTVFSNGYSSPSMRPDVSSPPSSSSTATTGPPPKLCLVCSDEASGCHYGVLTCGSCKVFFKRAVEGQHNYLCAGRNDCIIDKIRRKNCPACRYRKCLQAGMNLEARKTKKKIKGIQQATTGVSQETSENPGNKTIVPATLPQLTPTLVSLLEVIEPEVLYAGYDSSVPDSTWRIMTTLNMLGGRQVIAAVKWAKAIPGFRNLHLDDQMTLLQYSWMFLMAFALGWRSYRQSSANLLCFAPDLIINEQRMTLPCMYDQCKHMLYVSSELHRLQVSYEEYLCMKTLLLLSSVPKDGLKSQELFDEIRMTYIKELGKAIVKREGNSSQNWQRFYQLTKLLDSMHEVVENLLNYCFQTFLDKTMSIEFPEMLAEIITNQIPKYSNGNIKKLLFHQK

Structure (SMILES) | Potency
COC(=O)[C@H]1C(=O)[C@H](C(=O)OC)[C@@H]2CC[C@H]1N2C | > 9.22 µM
O=C(O)C(O)(c1ccc(-c2ccccc2)cc1)c1ccc(-c2ccccc2)cc1 | > 9.22 µM
O=C(O)C(C(=O)O)P(=S)(S)c1ccccc1 (stereo not given) | > 9.22 µM
N[C@H](Cc1ccc2oc3cc(=O)c4ccccc4c-3nc2c1)C(=O)O | > 9.22 µM
C[N+]1(C)CCc2cc3c(cc2[C@@H]1[C@@H]1OC(=O)c2c1ccc1c2OCO1)OCO3 | > 46 µM
N[C@H](Cn1oc(=O)[nH]c1=O)C(=O)O | > 46 µM
NCCc1c[nH]c2ccc(OC(=O)C(=O)O)cc12 | > 9.22 µM
COc1ccc2c3c1O[C@@H]1C(=O)CC[C@@]4(O)[C@@H](C2)N(CC2CC2)CC[C@]314 | > 46 µM
N=C(N)n1cc(/C=N\N=C(N)N)cn1 | > 9.22 µM
N#CCCCC[N+]12CN3CN(CN(C3)C1)C2 | > 9.22 µM
CC(C)CNCCc1ccccn1 | > 9.22 µM
c1cncc(CNCCN2CCNCC2)c1 | > 9.22 µM
C[n+]1c(/C=C\c2ccc(O)c3ncccc23)[se]c2ccccc21 | > 9.22 µM
O=[As](O)(O)c1ccc(N=Nc2ccc([As](=O)(O)O)cc2)cc1 | > 9.22 µM
O=C(O)CNC(=O)c1ccc([As](=O)(O)O)cc1 | > 9.22 µM
CCC1(CCSC(=N)N)C(=O)NC(=O)NC1=O | > 9.22 µM
O=C(O)[C@@H]1[C@H](C(=O)O)[C@]2(Cl)C(Cl)=C(Cl)[C@@]1(Cl)C2(Cl)Cl | > 9.22 µM
CC(C)c1ccc(C(O)(C(=O)O)c2ccc(C(C)C)cc2)cc1 | > 9.22 µM
COc1ccccc1CN1CCCC2(CCN(C(=O)Oc3ccccc3)CC2)C1 | > 46 µM
C[C@@]12CC[C@H](O)C[C@@H]1CC[C@@H]1[C@@H]2CC[C@@]2(C)[C@@H](C3=CC(=O)OC3)[C@H](O)C[C@]12O | > 9.22 µM

Structure (SMILES) | Potency
Nc1nc(N)c(N=Nc2ccc([As](=O)(O)O)c(O)c2)c(N)n1 | > 9.22 µM
NNc1c(C(N)=O)c2c(N)ncnc2n1[C@@H]1O[C@H](CO)[C@@H](O)[C@@H]1O | > 9.22 µM
CN[C@H](Cc1ccccc1)c1cccc(OC)c1O | > 9.22 µM
CC(C)N[C@@H](C)Cc1ccc(I)cc1 | > 46 µM
CN1CCN(c2ccc([N+](=O)[O-])c3[nH]o[n+](=O)c23)CC1 | > 9.22 µM
O=C(O)[C@H]1[O][Sb][O][C@@H](C(=O)O)C1O (stereo not given in full) | > 9.22 µM
O=C(O)Cc1ccc([N+](=O)[O-])cc1[N+](=O)[O-] | > 9.22 µM
COc1ccc(C[C@@H](N)c2ccc(OC)cc2)cc1 | > 9.22 µM
O=C(CCN1CC2CCC(CC2)C1)c1cccs1 | > 9.22 µM
N[C@@H](Cc1c[nH]c2cc([N+](=O)[O-])ccc12)C(=O)O | > 9.22 µM
NNc1nncn1N | > 9.22 µM
CSc1ccc2c(c1)c(CCN)c(C)n2Cc1ccccc1Cl | > 9.22 µM
C[Se]C[C@@H](N)C(=O)O | > 46 µM
COc1ccc2c(c1O)-c1cccc3c1[C@H](C2)N(C)CC3 | > 46 µM
COC(=O)[C@@H]1c2cc3c(c(O)c2[C@@H](O)C[C@]1(C)O)C(=O)c1c(O)cc2c(c1C3=O)O[C@H]1O[C@@]2(C)[C@@H](O)[C@H](N(C)C)[C@H]1O | > 9.22 µM
COc1cc2c(cc1OC)[C@]13CC[N@+]4(C)CC5=CCO[C@H]6CC(=O)N2[C@@H]1[C@@H]6[C@@H]5C[C@]34O | > 9.22 µM
CC1(C)N=C(N)N=C(N)N1c1cccc(C(=O)Nc2ccc(S(=O)(=O)F)cc2)c1 | > 9.22 µM
N[C@H](Cc1ccccc1)c1nn[nH]n1 | > 9.22 µM
C[N+]1(C)C2CC[C@H]1CC(OC(=O)[C@@H](CO)c1ccccc1)C2 (stereo not given in full) | > 9.22 µM
C[C@@H](Cc1ccc(O)cc1)NC[C@@H](O)c1cc(O)cc(O)c1 | > 46 µM and > 20.6 µM
